# Measured values from article PMC11006913.
# Assays:
# Assay in all cases: PBM; 200 nM protein, PBS
# Conditions in all cases: dsDNA, one strand shown
# SHOX [1] = molecular target: SHOX (Homo sapiens, UniProt O15266 103-189)
# SHOX [2] = molecular target: SHOX (Homo sapiens, UniProt O15266 103-189, R173C)
# HOXB6 [3] = molecular target: HOXB6 (Homo sapiens, UniProt P17509 132-218, K202E)
# VAX1 = VAX1 (Homo sapiens, UniProt Q5SQQ9 86-172, K157R)
# HOXB6 [4] = molecular target: HOXB6 (Homo sapiens, UniProt P17509 132-218)
# HOXA2 [5] = molecular target: HOXA2 (Homo sapiens, UniProt O43364 129-215, R185T)
# HOXA2 [6] = molecular target: HOXA2 (Homo sapiens, UniProt O43364 129-215, R185K)
# HOXA2 [7] = molecular target: HOXA2 (Homo sapiens, UniProt O43364 129-215, Y150S)
# HOXA2 [8] = molecular target: HOXA2 (Homo sapiens, UniProt O43364 129-215)
# HESX1 [9] = molecular target: HESX1 (Homo sapiens, UniProt Q9UBX0 95-180, R165K)
# HESX1 [10] = molecular target: HESX1 (Homo sapiens, UniProt Q9UBX0 95-180)
# HESX1 [11] = molecular target: HESX1 (Homo sapiens, UniProt Q9UBX0 95-180, P111T)
# HESX1 [12] = molecular target: HESX1 (Homo sapiens, UniProt Q9UBX0 95-180, F115L)
# HOXB9 = HOXB9 (Homo sapiens, UniProt P17482 171-250)
# PROP1 [13] = molecular target: PROP1 (Homo sapiens, UniProt O75360 56-141)
# PROP1 [14] = molecular target: PROP1 (Homo sapiens, UniProt O75360 56-141, R99H)
# PROP1 [15] = molecular target: PROP1 (Homo sapiens, UniProt O75360 56-141, F88S)
# MSX2 [16] = molecular target: MSX2 (Homo sapiens, UniProt P35548 130-214, R199I)
# MSX2 [17] = molecular target: MSX2 (Homo sapiens, UniProt P35548 130-214)
# MSX2 [18] = molecular target: MSX2 (Homo sapiens, UniProt P35548 130-214, F161Y)
# Chain of MSX2 (Homo sapiens, UniProt P35548 130-214, F161Y) (P35548 130-214 F161Y): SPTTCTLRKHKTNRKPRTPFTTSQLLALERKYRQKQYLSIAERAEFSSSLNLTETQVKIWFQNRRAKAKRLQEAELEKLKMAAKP
# Chain of MSX2 (Homo sapiens, UniProt P35548 130-214, R199I) (P35548 130-214 R199I): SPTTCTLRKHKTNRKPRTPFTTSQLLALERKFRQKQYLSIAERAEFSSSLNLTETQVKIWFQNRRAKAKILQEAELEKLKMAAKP
# Chain of HOXA2 (Homo sapiens, UniProt O43364 129-215, R185T) (O43364 129-215 R185T): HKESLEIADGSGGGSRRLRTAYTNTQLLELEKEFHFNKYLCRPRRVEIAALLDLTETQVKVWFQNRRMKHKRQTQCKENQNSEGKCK
# Chain of VAX1 (Q5SQQ9 86-172 K157R): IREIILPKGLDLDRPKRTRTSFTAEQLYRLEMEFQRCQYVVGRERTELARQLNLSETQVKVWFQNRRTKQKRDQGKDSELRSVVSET
# Chain of SHOX (Homo sapiens, UniProt O15266 103-189) (O15266 103-189): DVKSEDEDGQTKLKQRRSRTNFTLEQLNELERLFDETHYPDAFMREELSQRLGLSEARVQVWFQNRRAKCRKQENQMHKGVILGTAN
# Chain of HOXA2 (Homo sapiens, UniProt O43364 129-215, Y150S) (O43364 129-215 Y150S): as the sequence (O43364 129-215 R185T) above, with Y22S, T57R counted along it
# Chain of MSX2 (Homo sapiens, UniProt P35548 130-214) (P35548 130-214): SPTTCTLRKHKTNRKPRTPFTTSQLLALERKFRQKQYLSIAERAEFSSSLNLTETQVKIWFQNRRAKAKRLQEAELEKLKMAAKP
# Chain of HOXB6 (Homo sapiens, UniProt P17509 132-218) (P17509 132-218): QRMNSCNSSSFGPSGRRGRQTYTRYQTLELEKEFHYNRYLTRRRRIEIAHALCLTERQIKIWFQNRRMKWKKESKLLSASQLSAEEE
# Chain of HOXB9 (P17482 171-250): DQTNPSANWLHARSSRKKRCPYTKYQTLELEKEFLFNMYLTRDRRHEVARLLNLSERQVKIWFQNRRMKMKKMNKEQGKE
# Chain of HOXA2 (Homo sapiens, UniProt O43364 129-215, R185K) (O43364 129-215 R185K): as the sequence (O43364 129-215 R185T) above, with T57K counted along it
# Chain of SHOX (Homo sapiens, UniProt O15266 103-189, R173C) (O15266 103-189 R173C): as the sequence (O15266 103-189) above, with R71C counted along it
# Chain of HOXA2 (Homo sapiens, UniProt O43364 129-215) (O43364 129-215): as the sequence (O43364 129-215 R185T) above, with T57R counted along it
# Chain of HOXB6 (Homo sapiens, UniProt P17509 132-218, K202E) (P17509 132-218 K202E): as the sequence (P17509 132-218) above, with K71E counted along it
# Chain of HESX1 (Homo sapiens, UniProt Q9UBX0 95-180, F115L) (Q9UBX0 95-180 F115L): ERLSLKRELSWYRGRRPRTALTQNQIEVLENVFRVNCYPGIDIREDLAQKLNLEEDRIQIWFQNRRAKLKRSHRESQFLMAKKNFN
# Chain of PROP1 (Homo sapiens, UniProt O75360 56-141) (O75360 56-141): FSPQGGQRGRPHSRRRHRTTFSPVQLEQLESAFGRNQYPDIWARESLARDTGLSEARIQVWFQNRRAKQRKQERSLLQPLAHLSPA
# Chain of PROP1 (Homo sapiens, UniProt O75360 56-141, F88S) (O75360 56-141 F88S): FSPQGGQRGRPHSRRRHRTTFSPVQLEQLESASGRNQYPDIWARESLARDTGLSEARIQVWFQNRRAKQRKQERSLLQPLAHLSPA
# Chain of PROP1 (Homo sapiens, UniProt O75360 56-141, R99H) (O75360 56-141 R99H): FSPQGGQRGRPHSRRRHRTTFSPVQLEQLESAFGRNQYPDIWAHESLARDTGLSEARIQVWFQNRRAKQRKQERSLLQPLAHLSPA
# Chain of HESX1 (Homo sapiens, UniProt Q9UBX0 95-180, R165K) (Q9UBX0 95-180 R165K): as the sequence (Q9UBX0 95-180 F115L) above, with L21F, R71K counted along it
# Chain of HESX1 (Homo sapiens, UniProt Q9UBX0 95-180) (Q9UBX0 95-180): as the sequence (Q9UBX0 95-180 F115L) above, with L21F counted along it
# Chain of HESX1 (Homo sapiens, UniProt Q9UBX0 95-180, P111T) (Q9UBX0 95-180 P111T): as the sequence (Q9UBX0 95-180 F115L) above, with P17T, L21F counted along it
sequence,measurement,setting,value
ACCCGGGC,binding signal,SHOX [1],"7.11 upbm affinity estimate (log intensity, higher = more binding, comparable within an allelic series)"
same,binding signal,SHOX [2],"7.15 upbm affinity estimate (log intensity, higher = more binding, comparable within an allelic series)"
ACGGCGGC,binding signal,HOXB6 [3],"8.91 upbm affinity estimate (log intensity, higher = more binding, comparable within an allelic series)"
same,binding signal,VAX1,"7.25 upbm affinity estimate (log intensity, higher = more binding, comparable within an allelic series)"
same,binding signal,HOXB6 [4],"9.12 upbm affinity estimate (log intensity, higher = more binding, comparable within an allelic series)"
CCAGGCCG,binding signal,HOXA2 [5],"7.21 upbm affinity estimate (log intensity, higher = more binding, comparable within an allelic series)"
same,binding signal,HOXA2 [6],"10.2 upbm affinity estimate (log intensity, higher = more binding, comparable within an allelic series)"
same,binding signal,HOXA2 [7],"10.3 upbm affinity estimate (log intensity, higher = more binding, comparable within an allelic series)"
same,binding signal,HOXA2 [8],"7.17 upbm affinity estimate (log intensity, higher = more binding, comparable within an allelic series)"
CTTCCGTC,binding signal,HESX1 [9],"6.54 upbm affinity estimate (log intensity, higher = more binding, comparable within an allelic series)"
same,binding signal,HESX1 [10],"6.45 upbm affinity estimate (log intensity, higher = more binding, comparable within an allelic series)"
same,binding signal,HESX1 [11],"6.55 upbm affinity estimate (log intensity, higher = more binding, comparable within an allelic series)"
same,binding signal,HESX1 [12],"6.61 upbm affinity estimate (log intensity, higher = more binding, comparable within an allelic series)"
CGCCCGAG,binding signal,HOXB9,"8.15 upbm affinity estimate (log intensity, higher = more binding, comparable within an allelic series)"
same,binding signal,PROP1 [13],"6.84 upbm affinity estimate (log intensity, higher = more binding, comparable within an allelic series)"
same,binding signal,PROP1 [14],"6.77 upbm affinity estimate (log intensity, higher = more binding, comparable within an allelic series)"
same,binding signal,PROP1 [15],"6.6 upbm affinity estimate (log intensity, higher = more binding, comparable within an allelic series)"
CACTTTAA,binding signal,SHOX [1],"8.82 upbm affinity estimate (log intensity, higher = more binding, comparable within an allelic series)"
CACTTAGA,binding signal,HESX1 [9],"7.73 upbm affinity estimate (log intensity, higher = more binding, comparable within an allelic series)"
same,binding signal,HESX1 [10],"7.94 upbm affinity estimate (log intensity, higher = more binding, comparable within an allelic series)"
same,binding signal,HESX1 [12],"6.78 upbm affinity estimate (log intensity, higher = more binding, comparable within an allelic series)"
CTACTTAA,binding signal,PROP1 [13],"8.53 upbm affinity estimate (log intensity, higher = more binding, comparable within an allelic series)"
same,binding signal,PROP1 [14],"8.11 upbm affinity estimate (log intensity, higher = more binding, comparable within an allelic series)"
same,binding signal,PROP1 [15],"7.26 upbm affinity estimate (log intensity, higher = more binding, comparable within an allelic series)"
ACCAGCTG,binding signal,SHOX [1],"7.08 upbm affinity estimate (log intensity, higher = more binding, comparable within an allelic series)"
same,binding signal,SHOX [2],"7.03 upbm affinity estimate (log intensity, higher = more binding, comparable within an allelic series)"
GCACTTAA,binding signal,HOXB6 [3],"9.75 upbm affinity estimate (log intensity, higher = more binding, comparable within an allelic series)"
same,binding signal,HOXA2 [5],"10.2 upbm affinity estimate (log intensity, higher = more binding, comparable within an allelic series)"
same,binding signal,HOXA2 [6],"12.3 upbm affinity estimate (log intensity, higher = more binding, comparable within an allelic series)"
same,binding signal,HOXA2 [7],"10.8 upbm affinity estimate (log intensity, higher = more binding, comparable within an allelic series)"
same,binding signal,HOXA2 [8],"10.4 upbm affinity estimate (log intensity, higher = more binding, comparable within an allelic series)"
same,binding signal,HOXB6 [4],"10.9 upbm affinity estimate (log intensity, higher = more binding, comparable within an allelic series)"
CGGTCCAA,binding signal,SHOX [1],"7.28 upbm affinity estimate (log intensity, higher = more binding, comparable within an allelic series)"
same,binding signal,SHOX [2],"7.18 upbm affinity estimate (log intensity, higher = more binding, comparable within an allelic series)"
ATAATGGG,binding signal,HOXB6 [3],"9.9 upbm affinity estimate (log intensity, higher = more binding, comparable within an allelic series)"
same,binding signal,HOXB6 [4],"11.8 upbm affinity estimate (log intensity, higher = more binding, comparable within an allelic series)"
CCGGTGGC,binding signal,MSX2 [16],"9.47 upbm affinity estimate (log intensity, higher = more binding, comparable within an allelic series)"
same,binding signal,MSX2 [17],"9.56 upbm affinity estimate (log intensity, higher = more binding, comparable within an allelic series)"
same,binding signal,MSX2 [18],"9.58 upbm affinity estimate (log intensity, higher = more binding, comparable within an allelic series)"
same,binding signal,VAX1,"7.27 upbm affinity estimate (log intensity, higher = more binding, comparable within an allelic series)"
CTGGCCAG,binding signal,MSX2 [16],"9.71 upbm affinity estimate (log intensity, higher = more binding, comparable within an allelic series)"
same,binding signal,MSX2 [17],"9.79 upbm affinity estimate (log intensity, higher = more binding, comparable within an allelic series)"
same,binding signal,MSX2 [18],"9.83 upbm affinity estimate (log intensity, higher = more binding, comparable within an allelic series)"
CCAGCCAG,binding signal,HOXB9,"8.34 upbm affinity estimate (log intensity, higher = more binding, comparable within an allelic series)"
CACGGGCC,binding signal,HOXA2 [5],"6.97 upbm affinity estimate (log intensity, higher = more binding, comparable within an allelic series)"
same,binding signal,MSX2 [16],"9.44 upbm affinity estimate (log intensity, higher = more binding, comparable within an allelic series)"
same,binding signal,HOXA2 [6],"10.1 upbm affinity estimate (log intensity, higher = more binding, comparable within an allelic series)"
same,binding signal,MSX2 [17],"9.39 upbm affinity estimate (log intensity, higher = more binding, comparable within an allelic series)"
same,binding signal,MSX2 [18],"9.46 upbm affinity estimate (log intensity, higher = more binding, comparable within an allelic series)"
same,binding signal,HOXA2 [7],"10.3 upbm affinity estimate (log intensity, higher = more binding, comparable within an allelic series)"
same,binding signal,HOXA2 [8],"6.84 upbm affinity estimate (log intensity, higher = more binding, comparable within an allelic series)"
CATGCGCC,binding signal,HOXB9,"8.56 upbm affinity estimate (log intensity, higher = more binding, comparable within an allelic series)"
CGTGCACG,binding signal,HOXB9,"8.75 upbm affinity estimate (log intensity, higher = more binding, comparable within an allelic series)"
GCGACGCC,binding signal,HOXA2 [5],"7.22 upbm affinity estimate (log intensity, higher = more binding, comparable within an allelic series)"
same,binding signal,HOXA2 [6],"10.4 upbm affinity estimate (log intensity, higher = more binding, comparable within an allelic series)"
same,binding signal,HOXA2 [7],"10.6 upbm affinity estimate (log intensity, higher = more binding, comparable within an allelic series)"
same,binding signal,HOXA2 [8],"7.31 upbm affinity estimate (log intensity, higher = more binding, comparable within an allelic series)"
same,binding signal,VAX1,"7.22 upbm affinity estimate (log intensity, higher = more binding, comparable within an allelic series)"
